This is a sample that favours compounds with a hit; in the whole collection about 3.1% have one here.
uPA surface inh: cell surface uPA generation inhibition; cell surface uPA generation assay, qHTS; Potency, µM (titrated, usually from 38.3 µM), actives largely listed as inhibitors; 330,000 tested, 0.31% active; active = well fitted inhibition curve with a large enough effect; inconclusive = small, poorly fitted or top-dose-only effect; inactive = no such curve, though single readings can be large or run the other way; tested in mouse RAW 264.7 cells; also: nearly all actives have a fitted effect of over 55% in size
PLK1 PBD block: inhibitors of human PLK1 polo-box domain binding; P53350; Potency, µM, usual class: inhibitors; AID 720504; 360,000 tested, 2.8% active; Plk1 PBD binding of FITC phosphopeptide, fluorescence polarization; also: series mostly up to about 57 µM; nearly all actives have a fitted effect of over 65% in size
Target sequence (P53350 whole entry, looked up, the tested form may be a part): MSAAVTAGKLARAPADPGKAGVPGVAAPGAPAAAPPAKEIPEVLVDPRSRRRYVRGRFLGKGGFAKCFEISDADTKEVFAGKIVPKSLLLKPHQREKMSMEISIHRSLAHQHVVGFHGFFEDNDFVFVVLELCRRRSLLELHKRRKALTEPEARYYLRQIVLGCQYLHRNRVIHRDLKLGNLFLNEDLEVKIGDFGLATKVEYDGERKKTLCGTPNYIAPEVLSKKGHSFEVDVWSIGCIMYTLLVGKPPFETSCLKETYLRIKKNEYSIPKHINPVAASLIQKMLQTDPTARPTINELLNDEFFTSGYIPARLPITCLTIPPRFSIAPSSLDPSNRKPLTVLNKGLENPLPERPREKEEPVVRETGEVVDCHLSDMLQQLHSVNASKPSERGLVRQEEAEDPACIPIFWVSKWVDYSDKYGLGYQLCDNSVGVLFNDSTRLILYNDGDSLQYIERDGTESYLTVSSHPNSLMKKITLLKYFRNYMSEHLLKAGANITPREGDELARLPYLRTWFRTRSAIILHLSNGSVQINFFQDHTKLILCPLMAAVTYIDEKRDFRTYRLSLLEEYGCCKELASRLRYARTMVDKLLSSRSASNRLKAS
TSHR antagonist: blocks TSH signaling through the human TSH receptor | P16473 | TSHR-expressing cells, TSH-stimulated cAMP HTRF, 2 h; hits give low values | activity change, negative = inhibition, % at 11.5 µM | 330,000 tested, 0.2% active;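 active = activity change below a set negative limit, meaning inhibition stronger than a set level, cut at about -70% in these data; inconclusive = activity change between two set negative limits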
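Antagonism was scored as loss of TSH-driven cAMP in TSHR cells, stimulated with 4nM TSH (EC80) for 2 hours at 37 deg C and detected by homogeneous HTRF competition immunoassay.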
TSG101-PTAP inh: blocks PTAP/TSG101 interaction to inhibit HIV-1 budding; 340,000 tested, under 10 active; Potency, µM (series often up to 115 µM), actives largely listed as inhibitors; Fluorescence polarization, FITC-PTAP peptide / Tsg101 binding; Q99816; active = well fitted inhibition curve with a large enough effect in the main read-out, with a control signal flat, not every such curve was filed as active; inconclusive = small, poorly fitted or top-dose-only effect, or effect the other way, or a change in a side signal; inactive = no such curve, though single readings can be large or run the other way
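FP read-out: FITC-PTAP peptide, 50 nM final, binding Tsg101 binding domain, 10 uM final; 20 min, r.t.; 10 mM HEPES pH 7.5, 0.15 M NaCl, 0.01% Tween 20, 3 mM EDTA, 0.1 mM TCEP.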
VDR inh: blocks the human vitamin D receptor; P11473; VDR-SRC2-3 peptide fluorescence polarization, 2 h; Potency, µM, hits mostly inhibitors; 400,000 tested, 0.93% active
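FP read-out; VDR + SRC2-3 coactivator peptide; 23 nl compound by pintool; 2 h RT incubation; reagents held at 4 deg C, protected from light.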
Large screens that a line does not name were inactive; ! = not confirmed by another sample. Unless noted, calls follow the shape of the dose curve; as a rule, active = well fitted curve in the direction sought with a large enough effect; inconclusive = small, poorly fitted or top-dose-only effect, or another doubt; inactive = no such curve, though single readings can be large; an effect the other way counts as inactive or inconclusive.

Nc1c(-c2ccc(Cl)cc2)cnn1-c1ccccc1	none
COc1ccc(NC(=O)CSc2nc3ccccc3c(=O)n2CCCN2CCCCC2)c(OC)c1	PLK1 PBD block 24µM
S=C(Nc1cc(Cl)ccc1Cl)Nn1cnnc1	PLK1 PBD block 21µM, VDR inh 79µM
Cc1cccc2sc(NNC(=O)c3ccc(S(=O)(=O)N4CCCC(C)C4)cc3)nc12 (stereo not drawn)	uPA surface inh 8.9µM
COC(=O)c1c(NC(=O)CN2CCC3(O)CCCCC3C2c2ccc(OC)cc2OC)sc(C)c1C (stereo not drawn)	PLK1 PBD block 21µM
C[N+]1(C)CCC[C@@H](OC(=O)C(O)(c2ccccc2)c2ccccc2)C1	none (no result: uPA surface inh, PLK1 PBD block, TSHR antagonist, TSG101-PTAP inh)
O=C(Nc1cccc(C(F)(F)F)c1)Nc1cc(Cl)ccc1C(=O)O	VDR inh 50µM (no result: uPA surface inh, PLK1 PBD block, TSHR antagonist, TSG101-PTAP inh)
CSC1=NSC2=NC(=O)/C(=C\c3ccc(OC(=O)c4ccco4)cc3)C(=N)N12	PLK1 PBD block inconclusive
CCOc1cc(CNC(=O)c2ccc3c(c2)N(C)C(=O)C2CCCCN32)ccc1OC (stereo not drawn)	none (no result: uPA surface inh, PLK1 PBD block, TSHR antagonist, TSG101-PTAP inh)
COc1cc(-c2ccno2)ccc1S(=O)(=O)N1CCN(c2cccc(Cl)c2)CC1	none (no result: uPA surface inh, PLK1 PBD block, TSHR antagonist, TSG101-PTAP inh)
Cc1ccc(C[n+]2cccc(-c3ccccc3)c2)c(C)c1	none
CC(=O)Nc1ccc(SCCN2CCN(CC(C)C)CCC2=O)cc1	VDR inh 50.1µM (no result: uPA surface inh, PLK1 PBD block, TSHR antagonist, TSG101-PTAP inh)
Cc1ccc(CNC(=O)C2=CCN(S(=O)(=O)c3ccc(C)cc3)CC2)cc1	none (no result: uPA surface inh, PLK1 PBD block, TSG101-PTAP inh, VDR inh)
CN(C)C(=O)NC1CCCCCCC1	none (no result: uPA surface inh, PLK1 PBD block, TSHR antagonist, TSG101-PTAP inh)
CC(=O)N1CCN(C(=S)c2ccc([N+](=O)[O-])cc2)CC1	PLK1 PBD block inconclusive
CC(=O)n1nc(-c2cccnc2)nc1NCc1ccc(F)cc1	none (no result: uPA surface inh, PLK1 PBD block, TSHR antagonist, TSG101-PTAP inh)
Cc1cccc(N2CCN(C(=O)c3ccc4c(c3)N(Cc3cccc(Cl)c3)C(=O)c3ccccc3S4=O)CC2)c1C (stereo not drawn)	none (no result: uPA surface inh, PLK1 PBD block, TSHR antagonist, TSG101-PTAP inh)
CC(=O)N1CC[C@@H]2CC(=O)C[C@@H](C)[C@@H]21	none (no result: uPA surface inh, PLK1 PBD block, TSHR antagonist, TSG101-PTAP inh)
O=C(/C=C/c1ccc(O)cc1)c1ccc(O)cc1O	VDR inh 79µM!
COc1ccc(C(=O)/C=C/c2cc(C(=O)O)cc3c2OCOC3)c(O)c1	VDR inh inconclusive
CCOC(=O)Cc1csc(NC(=O)Nc2ccc(OC(F)(F)F)cc2)n1	none
O=C(c1ccc(Cl)c(Cl)c1)N1CCC(=O)N(C(CO)Cc2ccccc2)CC1 (stereo not drawn)	PLK1 PBD block 26.7µM, VDR inh inconclusive (no result: TSHR antagonist)
CC(=O)C1=CCC(c2ccc(Cl)c(Cl)c2)N(S(=O)(=O)c2ccc(C)cc2)C1 (stereo not drawn)	none (no result: uPA surface inh, TSHR antagonist, TSG101-PTAP inh, VDR inh)
COC(=O)c1sccc1NC(=O)Nc1ccccc1Cl	none
Cc1cccc(N2C(=O)/C(=C\c3ccc(OC(F)F)cc3)c3ccccc3C2=O)c1	PLK1 PBD block 2.4µM, VDR inh 35µM
CN(C)c1ncnc2c1C(c1ccccc1)C(C)(C)O2 (stereo not drawn)	none (no result: TSHR antagonist)
COc1ccc(/C=C/C(=O)c2ccncc2)c2ccccc12	VDR inh 25µM
CC(=O)c1cccc(NC(=O)C2CCN(S(=O)(=O)c3ccc4c(c3)CCCN4C(C)=O)CC2)c1	none (no result: uPA surface inh, PLK1 PBD block, TSHR antagonist, TSG101-PTAP inh)
CC(=O)Nc1ccc(SCC(=O)c2cc(C)n(-c3ccccc3F)c2C)cc1	PLK1 PBD block 19µM
COc1ccc(CCNS(=O)(=O)c2ccc(F)c(C(=O)Nc3ccc(Cl)cc3)c2)cc1OC	none (no result: uPA surface inh, PLK1 PBD block, TSHR antagonist, TSG101-PTAP inh)
COC(=O)c1c(NC(=O)CN2CCC3(O)CCCCC3C2c2ccccc2OC)sc(C)c1C (stereo not drawn)	none
O=C(COc1cc(F)ccc1[N+](=O)[O-])Nc1cc(S(=O)(=O)N2CCCC2)ccc1Cl	none
NC(=O)c1ccc(NC(=O)CSC(=O)c2ccccc2)cc1	PLK1 PBD block 27µM, VDR inh inconclusive
O=C(O)C1CC(C2CCCCN2)CN2CCCCC12 (stereo not drawn)	none (no result: uPA surface inh, PLK1 PBD block, TSHR antagonist, TSG101-PTAP inh)
O=S(=O)(c1cccc2c(Cl)cccc12)N1CCCNCC1	none (no result: uPA surface inh, PLK1 PBD block, TSG101-PTAP inh)
CNC(=O)Nc1cc(C)nn1C	PLK1 PBD block 18.9µM, VDR inh inconclusive

Assay outcomes deposited in PubChem by National Center for Advancing Translational Sciences (NCATS).
